Assay results as given in PubChem BioAssay (Tox21).
Where “and” joins values, the source holds several entries; their conditions need not be identical. Equal values may be shown once. Inconclusive results are not listed. Entries that show only a call come without a potency. A structure can be active in one record and inactive in another. Calls of active or inactive are those of the source. Calls follow the shape of the dose curve; as a rule, active = well fitted curve in the direction sought with a large enough effect in the repeat runs; inconclusive = weak or mixed curves; inactive = no such curve, though single readings can be large; an effect the other way counts as inactive or inconclusive.

What was measured:
[1] = A CellTox Green Cytotoxicity Assay to monitor cytotoxicity in HEK293 cells - 32 hour (AID 1224881); also: nearly all actives have a fitted effect of over 40% in size; also: potency is read from the fitted curve at half-maximal effect
Procedure, shortened: (§1)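 Cells (HEK293, 600/well) and dye reagent are dispensed together. After 5 h at 37 C, 23 nL compound is pinned in. Plates stay at 37 C for 40 h with fluorescence read at 0h, 8h, 16h, 24h, 32h and 40h.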

[2] = A CellTox Green Cytotoxicity Assay to monitor cytotoxicity in HepG2 cells - 0 hour (AID 1224882); also: nearly all actives have a fitted effect of over 35% in size; also: potency is read from the fitted curve at half-maximal effect
Procedure, shortened: (§2)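 Cells and non-lytic dye reagent are dispensed together (600 HepG2 cells/well) and incubated 5 h before DMSO compound transfer. Kinetic fluorescence is then recorded in the same wells during 40 h at 37 C.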

[3] = A CellTox Green Cytotoxicity Assay to monitor cytotoxicity in HepG2 cells - 32 hour (AID 1224883); also: nearly all actives have a fitted effect of over 50% in size; also: potency is read from the fitted curve at half-maximal effect
Procedure, shortened: as §2

[4] = A CellTox Green Cytotoxicity Assay to monitor cytotoxicity in HEK293 cells - 8 hour (AID 1224884); also: nearly all actives have a fitted effect of over 35% in size; also: potency is read from the fitted curve at half-maximal effect
Procedure, shortened: as §1

[5] = qHTS RealTime-Glo MT Cell Viability Assay in HepG2 cells - 16 hour (AID 1224885); also: nearly all actives have a fitted effect of over 50% in size; also: potency is read from the fitted curve at half-maximal effect
Procedure, shortened: (§3)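 HepG2 cells (600/well) were dispensed with RealTime-Glo reagents, incubated 5 h at 37 °C, then treated with compounds in DMSO for up to 40 h. Nonlytic NanoLuc luminescence reflecting viable cells was read at each stated time point.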

[6] = qHTS RealTime-Glo MT Cell Viability Assay in HEK293 cells - 24 hour (AID 1224886); also: nearly all actives have a fitted effect of over 50% in size; also: potency is read from the fitted curve at half-maximal effect; as to activity change, negative = cytotoxicity: top concentration of the series differs between compounds
Procedure, shortened: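 HEK293 cells seeded with NanoLuc/prosubstrate reagent, rested 5 h at 37 C, then dosed and kept at 37 C up to 40 h. Nonlytic real-time luminescence from viable cells read at 0, 8, 16, 24, 32 and 40 h.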

[7] = qHTS RealTime-Glo MT Cell Viability Assay in HEK293 cells - 8 hour (AID 1224887); also: nearly all actives have a fitted effect of over 50% in size; also: potency is read from the fitted curve at half-maximal effect; as to activity change, negative = cytotoxicity: top concentration of the series differs between compounds
Procedure, shortened: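 Real-time viability in HEK293: signal arises when living cells convert a prosubstrate for NanoLuc in the medium, so luminescence tracks viable cell number. Compound (23 nL, DMSO) added 5 h post-seeding; kinetic reads at 0–40 h, 37 C.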

[8] = A CellTox Green Cytotoxicity Assay to monitor cytotoxicity in HEK293 cells - 16 hour (AID 1224888); also: nearly all actives have a fitted effect of over 35% in size; also: potency is read from the fitted curve at half-maximal effect
Procedure, shortened: as §1

[9] = qHTS RealTime-Glo MT Cell Viability Assay in HepG2 cells - 0 hour (AID 1224889); also: nearly all actives have a fitted effect of over 50% in size
Procedure, shortened: as §3

[10] = A CellTox Green Cytotoxicity Assay to monitor cytotoxicity in HepG2 cells - 8 hour (AID 1224890); also: nearly all actives have a fitted effect of over 45% in size; also: potency is read from the fitted curve at half-maximal effect
Procedure, shortened: as §2

For CCCCCCCCCCCCCCCCCl, the cytotoxicity increase [1] was 8.79% [at 15.8 µM] (inactive), the cytotoxicity [2] was 7.68% [at 15.8 µM] (inactive) and the cytotoxicity increase [3] was 1.23% [at 15.8 µM] (inactive). The cytotoxicity increase [4] was 2.79% [at 15.8 µM] (inactive), the activity change, negative = cytotoxic [5] was 0.939% [at 15.8 µM] (inactive) and the activity change, negative = cytotoxicity [6] was 0.956% [at 15.8 µM] (inactive). The activity change, negative = cytotoxicity [7] was 1.34% [at 15.8 µM] (inactive), the activity change [8] was 5.27% [at 15.8 µM, stronger effect = higher value] (inactive) and the activity change, negative = cytotoxicity [9] was -0.916% [at 15.8 µM] (inactive). The cytotoxicity increase [10] was 3.53% [at 15.8 µM] (inactive).
For C=CC(=O)OCCCCCCCC, the Potency [1] was “inactive”, the Potency [2] was “inactive” and the Potency [3] was “inactive”. For the same compound, the Potency [4] was “inactive”, the Potency [5] was “inactive” and the Potency [6] was “inactive”. The Potency [7] was “inactive”, the Potency [8] was “inactive” and the Potency [9] was “inactive”. For the same compound, the Potency [10] was “inactive”.
For COC(c1ccccc1)(c1ccccc1)[C@H](Oc1nc(C)cc(C)n1)C(=O)O, the Potency [1] was “inactive”, the Potency [2] was “inactive” and the Potency [3] was “inactive”. The Potency [4] was “inactive”, the Potency [5] was “inactive” and the Potency [6] was “inactive”. The Potency [8] was “inactive”, the Potency [9] was “inactive” and the Potency [10] was “inactive”.
In the case of CC(C)C(=O)c1c(C(C)C)nn2ccccc12, the Potency [1] is reported as “inactive”, the Potency [2] is reported as “inactive” and the Potency [3] is reported as “inactive”. The Potency [4] was “inactive”, the Potency [5] was “inactive” and the Potency [6] was “inactive”. The Potency [7] was “inactive”, the Potency [8] was “inactive” and the Potency [9] was “inactive”. For the same compound, the Potency [10] was “inactive”.
With Cc1cc(C(C)(C)C)c(O)c(C(C)(C)C)c1 the Potency [1] was 49.1 µM (active), the Potency [2] was “inactive” and the Potency [3] was “inactive”. The Potency [4] was “inactive”, the Potency [5] was “inactive” and the Potency [6] was “inactive”. For the same compound, the Potency [8] was “inactive”, the Potency [9] was “inactive” and the Potency [10] was “inactive”.
In the case of O=C(O)Cn1cnnn1, the Potency [1] is reported as “inactive”, the Potency [2] is reported as “inactive” and the Potency [3] is reported as “inactive”. The Potency [4] was “inactive”, the Potency [5] was “inactive” and the Potency [6] was “inactive”. The Potency [8] was “inactive”, the Potency [9] was “inactive” and the Potency [10] was “inactive”.
For OCCOCCN1CCN(C(c2ccccc2)c2ccc(Cl)cc2)CC1 (centres undefined), the Potency [1] was “inactive”, the Potency [2] was “inactive” and the Potency [3] was 24.2 µM (active) and inactive. The Potency [4] was “inactive”, the Potency [5] was 48.3 µM (active) and inactive and the Potency [6] was 6.83 µM (active) and inactive. The Potency [7] was “inactive”, the Potency [8] was “inactive” and the Potency [9] was “inactive”. For the same compound, the Potency [10] was 43.1 µM (active) and inactive.
In the case of O, the Potency [1] is reported as “inactive”, the Potency [2] is reported as “inactive” and the Potency [3] is reported as “inactive”. For the same compound, the Potency [4] was “inactive”, the Potency [5] was “inactive” and the Potency [6] was “inactive”. The Potency [7] was “inactive”, the Potency [8] was “inactive” and the Potency [9] was “inactive”. For the same compound, the Potency [10] was “inactive”.
For CC(C)(c1ccccc1)c1ccc(Nc2ccc(C(C)(C)c3ccccc3)cc2)cc1, the Potency [1] was “inactive”, the Potency [2] was “inactive” and the Potency [3] was “inactive”. The Potency [4] was “inactive”, the Potency [5] was “inactive” and the Potency [6] was “inactive”. The Potency [7] was “inactive”, the Potency [8] was “inactive” and the Potency [9] was “inactive”. For the same compound, the Potency [10] was “inactive”.
In the case of c1cc(C(c2ccc(OCC3CO3)cc2)C(c2ccc(OCC3CO3)cc2)c2ccc(OCC3CO3)cc2)ccc1OCC1CO1 (centres undefined), the Potency [1] is reported as “inactive”, the Potency [2] is reported as “inactive” and the Potency [3] is reported as “inactive”. For the same compound, the Potency [4] was “inactive”, the Potency [5] was “inactive” and the Potency [6] was “inactive”. For the same compound, the Potency [7] was “inactive”, the Potency [8] was “inactive” and the Potency [9] was “inactive”. The Potency [10] was “inactive”.
In the case of CCN1CCCC1CNC(=O)c1cc(S(=O)(=O)CC)c(N)cc1OC (centres undefined), the Potency [1] is reported as “inactive”, the Potency [2] is reported as “inactive” and the Potency [3] is reported as “inactive”. For the same compound, the Potency [4] was “inactive”, the Potency [5] was “inactive” and the Potency [6] was “inactive”. The Potency [7] was “inactive”, the Potency [8] was “inactive” and the Potency [9] was “inactive”. For the same compound, the Potency [10] was “inactive”.
With NC(N)=Nc1nc(CSCC/C(N)=N/S(N)(=O)=O)cs1 the Potency [1] was “inactive”, the Potency [2] was “inactive” and the Potency [3] was “inactive”. The Potency [4] was “inactive”, the Potency [5] was “inactive” and the Potency [6] was “inactive”. For the same compound, the Potency [7] was “inactive”, the Potency [8] was “inactive” and the Potency [9] was “inactive”. For the same compound, the Potency [10] was “inactive”.
With O=C1OC2(c3ccc(O)cc3Oc3cc(O)ccc32)c2ccccc21 the Potency [1] was 692 nM (active) and 1.2 µM (active), the Potency [2] was 1.55 µM (active) and 301 nM (active) and the Potency [3] was 616 nM (active) and 301 nM (active). The Potency [4] was 692 nM (active) and 848 nM (active), the Potency [5] was “inactive” and the Potency [6] was “inactive”. For the same compound, the Potency [7] was “inactive”, the Potency [8] was 616 nM (active) and 1.2 µM (active) and the Potency [9] was “inactive”. The Potency [10] was 692 nM (active) and 301 nM (active).
In the case of NNCCc1ccccc1, the Potency [1] is reported as “inactive”, the Potency [2] is reported as “inactive” and the Potency [3] is reported as “inactive”. The Potency [4] was “inactive”, the Potency [5] was “inactive” and the Potency [6] was “inactive”. The Potency [7] was “inactive”, the Potency [8] was “inactive” and the Potency [9] was “inactive”. The Potency [10] was “inactive”.
With Cc1ccc(-c2cc(C(F)(F)F)nn2-c2ccc(S(N)(=O)=O)cc2)cc1 the Potency [1] was 49 µM (active) and inactive, the Potency [2] was “inactive” and the Potency [3] was 48.8 µM (active) and 49 µM (active). The Potency [4] was “inactive”, the Potency [5] was 48.8 µM (active) and 43.6 µM (active) and inactive and the Potency [6] was 38.7 µM (active) and 30.9 µM (active). The Potency [7] was 43.5 µM (active) and 30.9 µM (active) and inactive, the Potency [8] was “inactive” and the Potency [9] was “inactive”. For the same compound, the Potency [10] was 54.9 µM (active).
With CCn1cc(C(=O)O)c(=O)c2cc(F)c(N3CCNC(C)C3)c(F)c21 (centres undefined) the Potency [1] was “inactive”, the Potency [2] was “inactive” and the Potency [3] was “inactive”. The Potency [4] was “inactive”, the Potency [5] was “inactive” and the Potency [6] was “inactive”. The Potency [8] was “inactive”, the Potency [9] was “inactive” and the Potency [10] was “inactive”.
In the case of Nc1nc2ccccc2[nH]1, the Potency [1] is reported as “inactive”, the Potency [2] is reported as “inactive” and the Potency [3] is reported as “inactive”. The Potency [4] was “inactive”, the Potency [5] was “inactive” and the Potency [6] was “inactive”. For the same compound, the Potency [7] was “inactive”, the Potency [8] was “inactive” and the Potency [9] was “inactive”. For the same compound, the Potency [10] was “inactive”.
For O=C(O)c1cn(-c2ccc(F)cc2)c2cc(N3CCNCC3)c(F)cc2c1=O, the Potency [1] was “inactive”, the Potency [2] was “inactive” and the Potency [3] was “inactive”. The Potency [4] was “inactive”, the Potency [5] was “inactive” and the Potency [6] was “inactive”. The Potency [7] was “inactive”, the Potency [8] was “inactive” and the Potency [9] was “inactive”. For the same compound, the Potency [10] was “inactive”.
In the case of CC(=O)CC(=O)Nc1ccc2[nH]c(=O)[nH]c2c1, the Potency [1] is reported as “inactive”, the Potency [2] is reported as “inactive” and the Potency [3] is reported as “inactive”. The Potency [4] was “inactive”, the Potency [5] was “inactive” and the Potency [6] was “inactive”. The Potency [8] was “inactive”, the Potency [9] was “inactive” and the Potency [10] was “inactive”.
For C[N+]1([O-])CCOCC1, the Potency [1] was “inactive”, the Potency [2] was “inactive” and the Potency [3] was “inactive”. For the same compound, the Potency [4] was “inactive”, the Potency [5] was “inactive” and the Potency [6] was “inactive”. The Potency [8] was “inactive”, the Potency [9] was “inactive” and the Potency [10] was “inactive”.
